The campaign covered roughly 310,000 compounds. About 14,000 (4.5%) showed an effect of 50% or more. The effect is printed as a negative number. For the sample, strong results were picked, then their nearest neighbours and some compounds at random.
molecular target: human ether-à-go-go-related gene (hERG) potassium channel (human, UniProt Q12809); assay: primary screen, population patch clamp on CHO cells stably expressing hERG; higher = less effect of the substance
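Further: peak tail current of the secondary pulse compared with the same well before compound.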

human ether-à-go-go-related gene (hERG) potassium channel, sequence (Q12809 whole entry, looked up): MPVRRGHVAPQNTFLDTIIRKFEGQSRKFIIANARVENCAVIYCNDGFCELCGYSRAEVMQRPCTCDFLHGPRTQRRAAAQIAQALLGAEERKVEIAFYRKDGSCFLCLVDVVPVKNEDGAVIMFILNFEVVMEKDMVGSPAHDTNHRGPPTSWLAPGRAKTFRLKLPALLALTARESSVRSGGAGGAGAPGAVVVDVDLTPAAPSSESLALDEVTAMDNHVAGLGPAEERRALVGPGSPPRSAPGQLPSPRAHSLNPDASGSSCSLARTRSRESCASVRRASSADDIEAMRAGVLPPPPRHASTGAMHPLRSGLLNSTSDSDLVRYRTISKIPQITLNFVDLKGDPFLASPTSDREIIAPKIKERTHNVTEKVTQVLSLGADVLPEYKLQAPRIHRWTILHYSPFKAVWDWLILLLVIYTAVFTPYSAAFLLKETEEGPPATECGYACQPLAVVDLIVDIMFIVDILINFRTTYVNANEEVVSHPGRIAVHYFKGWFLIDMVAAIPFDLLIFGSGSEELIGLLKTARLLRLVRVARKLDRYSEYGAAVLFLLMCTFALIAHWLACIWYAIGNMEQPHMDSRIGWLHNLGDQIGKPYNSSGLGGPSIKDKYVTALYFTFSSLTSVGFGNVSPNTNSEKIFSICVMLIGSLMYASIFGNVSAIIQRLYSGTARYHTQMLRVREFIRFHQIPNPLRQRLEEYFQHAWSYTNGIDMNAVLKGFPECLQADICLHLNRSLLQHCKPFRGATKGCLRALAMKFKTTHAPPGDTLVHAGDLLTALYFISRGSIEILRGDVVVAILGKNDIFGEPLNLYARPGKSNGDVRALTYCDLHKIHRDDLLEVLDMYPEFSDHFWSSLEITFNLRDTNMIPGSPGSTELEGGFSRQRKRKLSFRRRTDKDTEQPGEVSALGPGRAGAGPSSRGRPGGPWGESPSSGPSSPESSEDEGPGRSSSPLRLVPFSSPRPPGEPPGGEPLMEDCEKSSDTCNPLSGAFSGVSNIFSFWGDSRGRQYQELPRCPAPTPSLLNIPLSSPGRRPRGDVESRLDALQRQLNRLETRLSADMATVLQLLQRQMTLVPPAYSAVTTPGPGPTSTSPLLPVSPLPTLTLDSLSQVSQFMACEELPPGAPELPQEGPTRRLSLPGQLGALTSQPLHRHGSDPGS

Compared with COc1cccc(NC(=O)Cc2ccccc2)c1, O=C(NC1CC1)c1cccc(Oc2ccccc2)c1 is higher in “hERG current change (%, negative = inhibition) at 10uM” value: -3.98% for the first, 1.52% for the second.

Going from Cc1ccc2c(c1)N(CCCC(=O)NCCC1=CCCCC1)C(=O)CO2 to CCc1ccc(-c2cc(C)no2)cc1S(=O)(=O)N1CCOc2ccc(C)cc21, the “hERG current change (%, negative = inhibition) at 10uM” value rises from -9.81% to 13.1%.

Compared with CCOc1cc(N2CCOCC2)c(OCC)cc1NC(=O)COC(=O)c1cc2ccccc2cc1O, COc1cc(OC)cc(C(=O)NC2CCN(CCCOc3ccccc3)CC2)c1 is lower in “hERG current change (%, negative = inhibition) at 10uM” value: -11.7% for the first, -70.2% for the second.

Compared with Cc1c(NC(=O)C(C)N(c2ccccc2)S(C)(=O)=O)c(=O)n(-c2ccccc2)n1C (centres unmarked), O=C(Cn1ncc2c3ccccc3n(Cc3ccccc3)c2c1=O)NC1CCCC1 is lower in “hERG current change (%, negative = inhibition) at 10uM” value: 18.7% for the first, 10.1% for the second.

First: O=C(CCl)Nc1cccc(S(=O)(=O)NC2=NCCC2)c1
Second: CS(=O)(=O)c1ccc(-c2cccc(NC(=O)COc3ccc(Cl)cc3)c2)nn1
The “hERG current change (%, negative = inhibition) at 10uM” value of the first is lower: -0.632% for the first, 6.7% for the second.

Compared with CSc1cccc(CN2CCC(Oc3cccc(C(=O)N4CCCC4)c3)CC2)c1, CSc1ccc(CN2CCC(Oc3cccc(C(=O)N4CCCC4)c3)CC2)cc1 is lower in “hERG current change (%, negative = inhibition) at 10uM” value: -44.4% for the first, -60.7% for the second.

Going from COc1cc(C)c(CN2CCC(Oc3ccc(C(=O)N4CCCC4)cc3)CC2)cc1C to COc1ccc(CN2CCC(Oc3ccc(C(=O)N4CCCCC4)cc3)CC2)cc1C, the “hERG current change (%, negative = inhibition) at 10uM” value falls from -43.1% to -45.7%.

First: O=C(c1cccc(OC2CCN(Cc3cccc(OCCO)c3)CC2)c1)N1CCCC1
Second: CCOc1cccc(CN2CCC(Oc3ccc(C(=O)N4CCCC4)cc3)CC2)c1
The “hERG current change (%, negative = inhibition) at 10uM” value of the first is higher: -2.71% for the first, -27.4% for the second.

First: COC(=O)c1ccc(CN2CCC(Oc3cccc(C(=O)N4CCCC4)c3)CC2)cc1
Second: COC(=O)c1ccc(CN2CCC(Oc3cccc(C(=O)N4CCOCC4)c3)CC2)cc1
The “hERG current change (%, negative = inhibition) at 10uM” value of the first is lower: -50.8% for the first, -22.7% for the second.

Compared with Cn1cc(CN2CCC(Oc3ccc(C(=O)N4CCCC4)cc3)CC2)cn1, CSc1cccc(CN2CCC(Oc3ccc(C(=O)N4CCCCC4)cc3)CC2)c1 is lower in “hERG current change (%, negative = inhibition) at 10uM” value: 9.86% for the first, -25.2% for the second.

Compared with CSc1ccc(CN2CCC(Oc3ccc(C(=O)N4CCCC4)cc3)CC2)cc1, O=C(c1ccc(OC2CCN(Cc3ccc(F)cc3)CC2)cc1)N1CCCC1 is higher in “hERG current change (%, negative = inhibition) at 10uM” value: -71.1% for the first, -24% for the second.

First: O=C(c1cccc(OC2CCN(Cc3cc(F)cc(F)c3)CC2)c1)N1CCCC1
Second: COc1cccc(CN2CCC(Oc3ccc(C(=O)N4CCCCC4)cc3)CC2)c1
The “hERG current change (%, negative = inhibition) at 10uM” value of the first is lower: -34.9% for the first, -25.3% for the second.

Compared with COc1ccc(CN2CCC(Oc3ccc(C(=O)N4CCCC4)cc3)CC2)c(F)c1, CCc1ccc(CN2CCC(Oc3ccc(C(=O)N4CCCC4)cc3)CC2)cc1 is lower in “hERG current change (%, negative = inhibition) at 10uM” value: -51.4% for the first, -81.3% for the second.

Compared with COc1ccc(NC(=O)Nc2nnc(C(C)(C)C)s2)cc1, COc1ccc(NC(=O)Nc2cccc(Cl)c2Cl)c(OC)n1 is higher in “hERG current change (%, negative = inhibition) at 10uM” value: -18.8% for the first, 3.16% for the second.

First: COC(=O)C(Cc1ccccc1)OS(N)(=O)=O (centres unmarked)
Second: COc1cc(OC)cc(C(=O)NCCOc2ccccc2)c1
The “hERG current change (%, negative = inhibition) at 10uM” value of the first is higher: 16.1% for the first, -17.6% for the second.

First: COCCN1CN=C(NS(=O)(=O)c2ccc(C)cc2)NC1
Second: CCN(C1=NS(=O)(=O)c2ccccc21)N(CC)S(=O)(=O)c1ccc(C)cc1
The “hERG current change (%, negative = inhibition) at 10uM” value of the first is lower: 16.3% for the first, 19.8% for the second.

Compared with COc1cc(NC(=O)COc2cccc3c2OC(C)(C)C3)cc(OC)c1OC, COc1cc(OC)cc(C(=O)NNC(=O)CCCOc2ccccc2)c1 is lower in “hERG current change (%, negative = inhibition) at 10uM” value: -6.09% for the first, -18.4% for the second.

Going from CCOC(=O)Cc1csc(NC(=O)c2ccc(S(=O)(=O)N3CCOCC3)cc2)n1 to O=C1CCCC(O)=C1N=Nc1ccc(S(=O)(=O)N2CCOCC2)cc1, the “hERG current change (%, negative = inhibition) at 10uM” value rises from -2.52% to 2.06%.

First: CN1CCN(C(=O)CSc2ccc(C(F)(F)F)cc2[N+](=O)[O-])CC1
Second: CS(=O)(=O)N(CC(=O)N1CCN(c2ccc(F)cc2)CC1)c1cccc(Cl)c1
The “hERG current change (%, negative = inhibition) at 10uM” value of the first is higher: -10.2% for the first, -49.9% for the second.

Going from COC(=O)c1ccc(CN2CCC(Oc3ccc(C(=O)N4CCCCC4)cc3)CC2)cc1 to CC(=O)Nc1ccc(CN2CCC(Oc3ccc(C(=O)N4CCCC4)cc3)CC2)cc1, the “hERG current change (%, negative = inhibition) at 10uM” value rises from -51.7% to -21.3%.

Going from CC(=O)c1c(C)[nH]c(C(=O)Nc2cc(S(=O)(=O)N3CCCCC3)ccc2C)c1C to COc1ccc(F)cc1C(=O)C1CCCN(C(=O)c2ccc(C(C)=O)s2)C1 (centres unmarked), the “hERG current change (%, negative = inhibition) at 10uM” value falls from 2.24% to -4.71%.

Going from CC(=O)O[C@@H]1/C=C/[C@](C)(O)C[C@@H](C)C/C=C/[C@H]2[C@H](O)C(C)=C(C)[C@H]3[C@H](Cc4ccccc4)NC(=O)[C@@]123 to CCCN1CCC(Oc2cccc(C(=O)NCCc3ccccc3)c2)CC1, the “hERG current change (%, negative = inhibition) at 10uM” value falls from -15.4% to -66%.

Going from Cl.Oc1ccc(CC2CC3CCN2CC3)cc1O (centres unmarked) to CCCN1CCC(NC(=O)c2cccc(Oc3ccccc3)c2)CC1, the “hERG current change (%, negative = inhibition) at 10uM” value falls from 12.7% to -51.9%.

Going from O=C(Cc1cccs1)N/N=C\c1ccc(O)cc1 to CC(=O)N(C)c1ccc(N=Cc2c(O)ccc3ccccc23)cc1, the “hERG current change (%, negative = inhibition) at 10uM” value falls from 14.5% to -20.9%.

First: CC(C)(C)N1CC(c2nc3ccccc3n2CCOc2ccccc2)CC1=O (centres unmarked)
Second: COc1ccc(C2(O)CCN(CCCCOc3ccccc3)CC2)cc1
The “hERG current change (%, negative = inhibition) at 10uM” value of the first is higher: -26.1% for the first, -70.6% for the second.

First: Cc1ccc2nc(N(CCCN(C)C)C(=O)c3ccc4ncsc4c3)sc2c1
Second: CCc1ccc2nc(N(CCN(C)C)C(=O)c3ccc4ncsc4c3)sc2c1.Cl
The “hERG current change (%, negative = inhibition) at 10uM” value of the first is lower: -61.4% for the first, -60.6% for the second.

Compared with Cc1ccc2nc(N(CCN(C)C)C(=O)c3ccc4ccccc4c3)sc2c1.Cl, CCc1ccc2nc(N(CCN(C)C)C(=O)c3ccc4ccccc4c3)sc2c1.Cl is lower in “hERG current change (%, negative = inhibition) at 10uM” value: 15.9% for the first, 0.369% for the second.

Compared with Cc1cccc2sc(N(CCCN(C)C)C(=O)c3ccc4ncsc4c3)nc12, Cc1ccc2nc(N(CCCN(C)C)C(=O)c3ccc(S(=O)(=O)N(C)C)cc3)sc2c1.Cl is higher in “hERG current change (%, negative = inhibition) at 10uM” value: -45% for the first, -42.1% for the second.

First: O=C(CCNC(=O)c1ccc([N+](=O)[O-])cc1)NC1CCCCCC1
Second: COCC(C)N1CCC(Oc2ccc(C(=O)NCc3ccccn3)cc2)CC1 (centres unmarked)
The “hERG current change (%, negative = inhibition) at 10uM” value of the first is lower: -25.3% for the first, 13.1% for the second.

Compared with CCSc1nsc(NC(=O)Nc2ccc(F)cc2F)n1, CC(C)(C)NC(=O)C(c1cccs1)N(C(=O)c1csnn1)c1cccc(F)c1 (centres unmarked) is lower in “hERG current change (%, negative = inhibition) at 10uM” value: 24.1% for the first, -7.68% for the second.

Compared with O=S(=O)(c1ccc(Cl)s1)N1CCc2ccccc2C1, CN1CCC(NC(=O)c2cccc(Oc3ccccc3)c2)CC1 is lower in “hERG current change (%, negative = inhibition) at 10uM” value: 7.13% for the first, -8.93% for the second.

Compared with NC(=S)Nc1cc(Cl)cc(Cl)c1, Oc1ccc(Br)cc1-c1cc(-c2ccc(Cl)cc2)n[nH]1 is lower in “hERG current change (%, negative = inhibition) at 10uM” value: 17.1% for the first, 7.99% for the second.

First: CC(C)NC(=O)CCS(=O)(=O)c1ccc(Br)s1
Second: Cc1cc(OC(C)C(=O)NCC2CCC(C(=O)O)CC2)c2c(C)cc(=O)oc2c1 (centres unmarked)
The “hERG current change (%, negative = inhibition) at 10uM” value of the first is lower: 16.1% for the first, 24.5% for the second.

Compared with COc1ccc(/C=N/NC(=O)c2cccc([N+](=O)[O-])c2)cc1OS(=O)(=O)c1ccc(C)cc1, Cn1cc(/C=C(\C#N)C(=O)Nc2cccc([N+](=O)[O-])c2)c2ccccc21 is higher in “hERG current change (%, negative = inhibition) at 10uM” value: -16.1% for the first, 28.4% for the second.

Going from COCc1cc(OC(=O)N(C)C)nc2c1c(C)nn2C to CC(C)c1csc2nc3n(c(=O)c12)CCCCC3, the “hERG current change (%, negative = inhibition) at 10uM” value falls from -9.48% to -10.7%.

Compared with O=C(CNC(=O)C12CC3CC(CC(C3)C1)C2)N/N=C\c1ccco1, COc1ccc(NC(=O)C2C3C=CC4(O3)C2C(=O)N(CCN2CCCCC2C)C4C(=O)NC2CCCC(C)C2C)cc1 (centres unmarked) is lower in “hERG current change (%, negative = inhibition) at 10uM” value: 5.05% for the first, -22.4% for the second.

Compared with COCC(C)N1CCC(Oc2cccc(C(=O)NCCc3ccccc3)c2)CC1 (centres unmarked), COCCNC(=O)c1cccc(OC2CCN(Cc3ccccc3C)CC2)c1 is higher in “hERG current change (%, negative = inhibition) at 10uM” value: -66.3% for the first, 6.34% for the second.

Compared with COc1cccc(OCCCCN2CCCCC2)c1, c1ccc(OCCCCN2CCOCC2)cc1 is lower in “hERG current change (%, negative = inhibition) at 10uM” value: -8.36% for the first, -14.5% for the second.

Going from COCCNC(=O)c1cccc(OC2CCN(Cc3cccc(SC)c3)CC2)c1 to COCCNC(=O)c1cccc(OC2CCN(Cc3cccc(C(C)=O)c3)CC2)c1, the “hERG current change (%, negative = inhibition) at 10uM” value rises from -35.2% to 6.74%.

Compared with COC(=O)c1ccc(N=C(c2ccccc2)c2c(O)n(C)c(=O)n(C)c2=O)cc1, Cc1cccc(C)c1-n1c(SCC(=O)N2CC(=O)Nc3ccccc32)nc2ccccc2c1=O is lower in “hERG current change (%, negative = inhibition) at 10uM” value: 6.79% for the first, -0.373% for the second.

First: O=C(NCCc1csc(-c2cccnc2)n1)c1cccs1
Second: C#CCN1C(=O)C(O)(CC(=O)/C=C/C=C/c2ccccc2)c2ccccc21 (centres unmarked)
The “hERG current change (%, negative = inhibition) at 10uM” value of the first is lower: -5.91% for the first, 21.6% for the second.

First: Cc1ccc(Sc2ncnc3onc(C)c23)cc1
Second: Cc1noc2ncnc(Sc3ccc(Cl)cc3)c12
The “hERG current change (%, negative = inhibition) at 10uM” value of the first is lower: 4.79% for the first, 16.3% for the second.

Going from Cc1noc2ncnc(Sc3ccc(Br)cc3)c12 to O=[N+]([O-])c1ccccc1CNCCCCO, the “hERG current change (%, negative = inhibition) at 10uM” value rises from -50.8% to -3.05%.

Source: PMC4336329 (PLoS ONE, 2015)
